Screens as filed in PubChem BioAssay.
The list is not random: actives were taken first. Their share in the collection is about 7.2%.
FMDV antiviral: foot and mouth disease virus antiviral activity. 1.2% of 410,000 active. Potency, µM (titrated, usually from 57.9 µM), hits mostly inhibitors. AID 1159524. FMDV antiviral cell-based qHTS; calls by dose curve; tested in HEK293T cells; also: read-out not given here; nearly all actives have a fitted effect of over 45% in size
RE007 growth inh: less growth of the S. pombe RE007 Vpr strain. S. pombe RE007 Vpr strain, BacTiter-Glo ATP luminescence, 24 h. Potency, µM (titrated, usually from 92.2 µM), actives largely listed as inhibitors. 0.21% of 360,000 active; active = well fitted falling curve with a large enough effect; inconclusive = small, poorly fitted or top-dose-only effect; inactive = no such curve, though single readings can be large or run the other way; also: nearly all actives have a fitted effect of over 50% in size
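Fission yeast RE007 carrying one integrated HIV-1 vpr copy, seeded at OD 0.01 in PMG+AL medium with 23 nL pinned compound. Grown 24 h at 30 degrees; viability read by BacTiter-Glo luminescence after 5 min.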
Lassa entry inh: Lassa virus entry inhibition; Lassa virus pseudotype entry inhibition, cell reporter; Potency, µM (titrated, usually from 37.9 µM), actives largely listed as inhibitors; 1.2% of 300,000 active; calls by dose curve; tested in HEK293 cells; also: nearly all actives have a fitted effect of over 50% in size
Marburg entry inh: inhibitors of Marburg virus binding or cell entry. 1.8% of 300,000 active. Potency, µM (doses to about 37.8 µM), hits mostly inhibitors. Marburg virus pseudotyped entry inhibition, cell reporter; calls by dose curve; tested in HEK293 cells
Sm TGR block: S. mansoni TGR enzyme inhibition; Q962Y6; purified TGR, DTNB reduction, TNB absorbance 405 nm; Potency, µM (top dose mostly 114 µM), hits mostly inhibitors; 3% of 360,000 active; AID 485364; also: nearly all actives have a fitted effect of over 60% in size
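First, TGR (20 nM dispensed) and NADPH were mixed with compound. Second, a 15 min room-temperature incubation followed. Third, further NADPH and then DTNB were added to start the reaction. Finally, TNB absorbance was monitored kinetically.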
HCV inhibitor: inhibitors of hepatitis C virus infection | 3.4% of 340,000 active | Potency, µM (top dose mostly 41.8 µM), hits mostly inhibitors | AID 651820 | Huh7.5.1 HCVcc-Cre infection, luciferase reporter, 44 h
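Whole-lifecycle infectious HCVcc-Cre system; cells 1,000/well, compound then virus (~0.5 moi) added 4 h after plating, 44 h culture. Luciferase read 15 sec following 15 min substrate incubation, room temp.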
A number is an active result; ! = not confirmed by another sample; [ ] = remark or other dose. Unless noted, calls follow the shape of the dose curve; as a rule, active = well fitted curve in the direction sought with a large enough effect; inconclusive = small, poorly fitted or top-dose-only effect, or another doubt; inactive = no such curve, though single readings can be large; an effect the other way counts as inactive or inconclusive.

Cc1ccc(/C=C/S(=O)(=O)NCC(=O)OCC(=O)Nc2c(F)cccc2F)cc1 was read as FMDV antiviral inactive, RE007 growth inh inactive, Lassa entry inh inactive, Marburg entry inh inactive, Sm TGR block 28µM and HCV inhibitor inconclusive.
Screening COc1cc(C2/C(=C(\O)c3ccc4c(c3)CC(C)O4)C(=O)C(=O)N2CCCn2ccnc2)ccc1O (stereo unspecified) returned FMDV antiviral inactive, RE007 growth inh inactive, Lassa entry inh inactive, Marburg entry inh inconclusive, Sm TGR block inactive and HCV inhibitor inactive.
Screening O=C(O)C[C@H]1SC(=Nc2cccc(C(F)(F)F)c2)NC1=O returned Marburg entry inh inactive.
For Cc1sc2ncnc(N3CCC(C(=O)N(C)CC(=O)Nc4ccccc4Br)CC3)c2c1C the results were FMDV antiviral inconclusive, RE007 growth inh inactive, Lassa entry inh inactive, Marburg entry inh inconclusive, Sm TGR block inactive and HCV inhibitor inconclusive.
Screening O=S(=O)(Nc1nc(-c2ccco2)c(-c2ccco2)s1)c1ccc(F)cc1F returned FMDV antiviral inactive and RE007 growth inh inactive.
`C=CCN1CC[C@]23c4c5ccc(O)c4OC2C(=O)CC[C@]3(O)C1C5` (stereo partly specified) gave FMDV antiviral inactive.
Screening COc1ccc(Cl)cc1NC(=O)c1sc2nc3n(c(=O)c2c1C)CCC3 returned FMDV antiviral inactive, Lassa entry inh inactive and Sm TGR block inactive.
For C#CCCCON=C1C[C@@H](O)[C@H](O)[C@H]2[C@@H]3C(=O)N(Cc4ccccc4)C(=O)[C@@H]3CC[C@H]12 the results were Marburg entry inh inactive.
Screening CCCNCc1cc(OC)c(OCc2ccccc2)cc1Br returned FMDV antiviral inactive, RE007 growth inh inactive, Lassa entry inh inactive, Marburg entry inh 11µM, Sm TGR block inactive and HCV inhibitor inconclusive.
`Cc1ncc2c(c1CNC(=O)c1cncs1)CCN(C(=O)c1ccsc1)C2` gave FMDV antiviral inactive.
Screening O=C(CN1CCC(n2nnc3cc(F)ccc32)CC1)Nc1ccccc1N1CCOCC1 returned FMDV antiviral inconclusive, RE007 growth inh inactive, Lassa entry inh inactive, Marburg entry inh 13µM!, Sm TGR block inactive and HCV inhibitor inactive.
For CN1CCCN=C1COC(=O)[C@@](O)(c1ccccc1)C1CCCCC1 the results were Marburg entry inh inactive.
COc1cc2c(cc1OC)C(c1ccc(-c3ccc(Cl)cc3Cl)o1)=NCC2 was read as FMDV antiviral 14.1µM, RE007 growth inh inconclusive, Lassa entry inh 14.1µM, Marburg entry inh 6.31µM, Sm TGR block inactive and HCV inhibitor 11.2µM.
CC(=O)NCCNC(=O)CCCc1nnc2n(CCC(C)C)c(=O)c3sccc3n12 was read as FMDV antiviral inactive, Lassa entry inh inactive and Sm TGR block inactive.
CCCCN(CC)Cc1c(O)ccc2c(-c3ccccc3)cc(=O)oc12 was read as FMDV antiviral inactive, RE007 growth inh inactive, Sm TGR block 50.1µM and HCV inhibitor inactive.
O=C(Nc1c(C(=O)N2CCN(c3ccccc3F)CC2)oc2ccccc12)c1ccc(Br)o1 was read as FMDV antiviral inactive, Lassa entry inh inactive, Marburg entry inh inconclusive and Sm TGR block inactive.
C[C@H]1O[C@@H](OC2CC[C@]3(C=O)[C@H]4CC[C@]5(C)[C@@H](C6=CC(=O)OC6)CC[C@]5(O)[C@@H]4CC[C@]3(O)C2)CC2OC(C)(C)OC21 (stereo partly specified) was read as FMDV antiviral inconclusive, Sm TGR block inactive and HCV inhibitor 1µM.
COc1ccc(Br)cc1CNC(=O)Cn1ncn2nc(-c3cccs3)cc2c1=O was read as FMDV antiviral inactive, Lassa entry inh inactive, Marburg entry inh inactive and Sm TGR block inactive.
For COc1ccc(-c2nn(-c3ccc(F)cc3)c3c2cnc2ccc(F)cc23)cc1OC the results were FMDV antiviral inactive, Lassa entry inh inactive, Marburg entry inh inactive and Sm TGR block inactive.
`Cc1cc(NCCN2CCOCC2)n2nc(C)c(-c3ccccc3)c2n1` gave FMDV antiviral inactive, RE007 growth inh inactive, Lassa entry inh inactive, Marburg entry inh inactive, Sm TGR block inactive and HCV inhibitor inconclusive.
`O=C(N/N=C/C=C/c1ccccc1)C1CC1c1ccccc1` (stereo unspecified) gave FMDV antiviral inactive, RE007 growth inh inactive, Lassa entry inh 0.13µM, Marburg entry inh inconclusive, Sm TGR block inactive and HCV inhibitor inactive.
CCNc1nc(NCC)n2c(SC(C)C(=O)c3ccc(C)cc3)nnc2n1 (stereo unspecified) was read as FMDV antiviral inconclusive, RE007 growth inh inactive, Lassa entry inh inactive, Marburg entry inh 12µM, Sm TGR block inactive and HCV inhibitor inconclusive.
For CCOc1cccc2sc(Cl)nc12 the results were FMDV antiviral inactive, RE007 growth inh inactive, Lassa entry inh inconclusive, Marburg entry inh inconclusive, Sm TGR block inactive and HCV inhibitor inactive.
COc1ccc(-c2noc(CN(C)Cc3ccc(C)o3)n2)cc1 was read as FMDV antiviral inactive, RE007 growth inh inactive, Sm TGR block 35µM and HCV inhibitor inactive.
For Cc1cnc(-n2ncc(C(=O)NCCc3ccncc3)c2-c2cccs2)nc1-c1ccc(F)cc1 the results were FMDV antiviral inactive.
Screening COC(=O)c1cccc(N/C=C(\[N+](=O)[O-])S(=O)(=O)c2ccccc2)c1 returned FMDV antiviral inactive, RE007 growth inh inactive, Lassa entry inh inactive, Marburg entry inh inconclusive, Sm TGR block inconclusive and HCV inhibitor inactive.
Screening COc1cc(C(CC(=O)Nc2cccc(C(C)=O)c2)N2Cc3ccccc3C2=O)cc(OC)c1OC (stereo unspecified) returned FMDV antiviral inactive, Lassa entry inh inactive and Sm TGR block inactive.
Screening COc1ccccc1NS(=O)(=O)c1cccc(C(=O)N/N=C/c2ccc([N+](=O)[O-])o2)c1 returned FMDV antiviral inconclusive, RE007 growth inh inactive, Lassa entry inh 14µM, Marburg entry inh inconclusive, Sm TGR block inconclusive and HCV inhibitor 11µM.
`Cc1ccc(C)c(CSc2nc3ccncc3n2Cc2nc(-c3ccccc3Cl)oc2C)c1` gave FMDV antiviral inactive, Lassa entry inh inactive, Marburg entry inh inactive and Sm TGR block inactive.
`CCOC(=O)c1ccc(N2CCCCC2)c(NS(=O)(=O)c2ccc(C)cc2)c1` gave FMDV antiviral inactive, RE007 growth inh inactive, Lassa entry inh inconclusive, Marburg entry inh 7.9µM, Sm TGR block inactive and HCV inhibitor inconclusive.
Screening CCOC(=O)C1CCCN(C2CC(=O)N(c3ccc(N4C(=O)CC(N5CCCC(C(=O)OCC)C5)C4=O)cc3)C2=O)C1 (stereo unspecified) returned FMDV antiviral inactive, RE007 growth inh inactive, Sm TGR block 20µM and HCV inhibitor inactive.
`O=C(CC1N=C2c3ccccc3N=C(SCc3ccc(F)cc3)N2C1=O)NCc1ccco1` (stereo unspecified) gave FMDV antiviral inactive, RE007 growth inh inactive, Lassa entry inh inactive, Marburg entry inh inactive, Sm TGR block inconclusive and HCV inhibitor inconclusive.
`COc1ccc(NC(=O)c2cc(C3CC3)nc3c2cnn3C(C)C)cc1OC` gave FMDV antiviral inactive, RE007 growth inh inactive, Sm TGR block inactive and HCV inhibitor 10µM.
